Active and inactive are the calls of the source. How the source made its calls: active means hit-call score of the fitted dose curve at least 0.9, where 1 is the maximum; inactive means score below 0.9.

Read-out in this assay: solute carrier (SLC22A1), SLC22A1 (gene 6580)
The experiment in a line: LTEA_HepaRG_SLC22A1: Life Technologies and Expression Analysis (LTEA) Assay for solute carrier (SLC22A1) using HepaRG (AID 2283524).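 On AC50: differentiated human HepaRG liver cells in serum-free induction medium; TaqMan qRT-PCR normalized to ACTB GAPDH and POLR2A housekeeping genes.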 Conditions: mRNA level, 48 h; actives raise or lower the signal. Summed up:
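Transcript level of SLC22A1 quantified by qRT-PCR (normalized to three housekeeping genes) after 48 h chemical exposure of HepaRG cells, eight concentrations up to 100 µM, half-log steps, 0.5% DMSO vehicle. Gain or loss relative to DMSO fitted bidirectionally.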
Take `S=c1[nH]c2ccccc2s1`: the compound was called inactive. Same read-out and setting: next, `Oc1ccccc1O`: “inactive”; `CC(C)(C)c1ccccc1`: “inactive”; `CCCC[C@H]1CN(CC2CCOCC2)C(=O)OC12CCN(C1(C)CCN(C(=O)c3c(C)ncnc3C)CC1)CC2`: “inactive”. Turning to `O=C1NC(=O)C(c2ccccc2)(c2ccccc2)N1`, the outcome was inactive. Consider `CCc1nc(N)nc(N)c1-c1ccc(Cl)cc1`, for which the AC50 is 21.1 µM (active). On to `O=C1O[C@H]([C@H](O)CO)C(O)=C1O`, for which the call was inactive. The same measure, in the same setting: with `O=C(Oc1ccccc1)c1cccc(C(=O)Oc2ccccc2)c1` the entry was “inactive”; with `O=C(NS(=O)(=O)/C=C/c1cccs1)c1ccc(F)cc1Br`, “inactive”; with `CC(N)=O`, “inactive”. As for `COC(=O)[C@H]1[C@H]2C[C@@H]3c4[nH]c5cc(OC)ccc5c4CCN3C[C@H]2C[C@@H](OC(=O)c2cc(OC)c(OC)c(OC)c2)[C@@H]1OC`, the AC50 is 52.8 µM (active).

Turning to `CCCCCCCCCC[N+](C)(C)[O-]`, the result was inactive. On the same count and under the same terms, next, `CC(COCC(C)OC(=O)c1ccccc1)OC(=O)c1ccccc1` (configuration not stated): “inactive”; `C/C=C/C=C/C(=O)O`: “inactive”. Still for that read-out and setting: next, `CC(C)c1cccc(C(C)C)c1NC(=O)NS(=O)(=O)c1cc(C(C)(C)O)co1`: “inactive”; `NC(=Nc1ccccc1)Nc1ccccc1`: “inactive”; `CC(C)(O)c1ccc(CNC(=O)c2cccnc2Oc2ccc(F)cc2)cc1`: “inactive”. In the case of `O=Cc1ccccc1C=O`, the call was inactive. Same read-out and setting: with `Cc1cn([C@H]2C=C[C@@H](CO)O2)c(=O)[nH]c1=O` the entry was “inactive”.

For `CC(C)NCC(O)c1ccc(O)c(O)c1` (configuration not stated), the AC50 was 0.209 µM (active). Consider `CC(=O)O`, for which the call was inactive.

For `COc1ccc(OC(F)(F)F)cc1CN[C@H]1CCCN[C@H]1c1ccccc1`, the AC50 was 50 µM (active).

For orientation: AC50 means the concentration at which the activity in the assay is half-maximal.
